# Screening results as filed in PubChem.
# Hits are enriched below; roughly 17% of the tested compounds scored in any of these assays.
# TDP1 cell CPT: growth inhibition of DT40 Tdp1-/-;hTDP1 cells with camptothecin (screen for TDP1 inhibitors). chicken DT40 Tdp1-/-;hTDP1 cells + 20 nM CPT, ATP luminescence, 48 h. Potency, µM (series often up to 46.2 µM), inactives show at the highest dose activity change, negative = growth inhibition, most hits filed as inhibitors. actives 12% (n = 420,000); further: on the % scale 0 is the no-effect control and ±100 the full control effect; nearly all actives have a fitted effect of over 55% in size
#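 Cell growth measured by CellTiter-Glo luminescence after a minimum 48 h, 37 C compound exposure with 20 nM CPT in Tdp1-knockout DT40 cells stably expressing hTDP1, seeded 400/well; qHTS titration format.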
# HT1080NT lethal: kills 2HG-producing HT-1080-NT fibrosarcoma cells; HT-1080-NT fibrosarcoma viability, CellTiter-Glo ATP luminescence, 48 h; Potency, µM (doses to about 46.1 µM), without a hit: at the top dose activity, negative = less viability, most hits filed as cytotoxic; actives 1.6% (n = 360,000);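 further: NT is the 2HG producing partner of a matched IDH1 knockdown line; 0% = DMSO-treated cells and -100% = media-only wells without cells; nearly all actives have a fitted effect of over 55% in size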
#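 Read-out is CellTiter-Glo luminescence after 10 minutes at room temperature, following 48 hours' compound treatment of HT-1080-NT cells (750 cells/well, RPMI, 5% FBS, 37 degrees C).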
# DT40 TDP1 no CPT: qHTS for Inhibitors of human tyrosyl-DNA phosphodiesterase 1 (TDP1): qHTS in cells in absence of CPT | Potency, µM (titrated, usually from 46.2 µM), inactives show at the highest dose activity change, negative = growth inhibition, most hits filed as inhibitors | DT40 Tdp1-/- hTDP1 cells, no CPT, ATP luminescence, 48 h | AID 686978, 2013 | actives 15% (n = 420,000); further: on the % scale 0 is the no-effect control and ±100 the full control effect; nearly all actives have a fitted effect of over 55% in size
#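 Luminescent ATP content (CellTiter-Glo) served as the growth readout. Knockout chicken DT40 cells expressing human TDP1 were exposed to compounds without camptothecin for a minimum 48 hr at 37 °C.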
# HepG2 viability: HepG2 cytotoxicity, counter-screen for TGF-b inhibitors; HepG2 CAGA-GFP viability, ATP luminescence, 18 h; Potency, µM (titrated, usually from 46.1 µM), inactives show at the top dose activity change, negative = cytotoxicity, actives largely listed as cytotoxic; actives 0.76% (n = 410,000)
#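 CellTiter-Glo luminescence gave cytotoxicity after 18 hours at 37 degrees C. The cells were HepG2 CAGA-GFP in 1% FBS DMEM, stimulated with 500 pg/mL TGF-beta after compound addition. %Activity was normalised to no-cell wells (complete cell-killing) and DMSO (no toxicity), and curves were fitted and classified.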
# TGFb inhibitor: inhibitors of TGF-b signaling; actives 1.2% (n = 410,000); HepG2 CAGA-GFP TGF-b/SMAD3 reporter, GFP fluorescence, 18 h; TGF-beta stimulated, 500 pg/mL final; Potency, µM (highest dose often 46.1 µM), without a hit: at the highest dose activity, negative = inhibition, most hits filed as inhibitors; further: on the % scale 0 is the no-effect control and ±100 the full control effect; nearly all actives have a fitted effect of over 65% in size
#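 Per well, imaged GFP fluorescence of HEPG2 CAGA-GFP cells gives the signal; cells get compound, then TGF-beta (500 pg/mL final), 18 h at 37 degrees C; %Activity versus -TGF-beta and +DMSO controls.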
# HT1080 IDH1KD tx: toxicity to HT-1080 IDH1 knockdown cells (counter line); Potency, µM (titrated, usually from 46.1 µM), without a hit: at the highest dose activity, negative = toxicity, usual class: cytotoxic; HT-1080 IDH1 knockdown viability, ATP luminescence, 48 h; actives 2% (n = 360,000);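 further: 0% = DMSO wells and -100% = cell-free medium wells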
#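 Cytotoxicity counter-line: IDH1KD HT-1080, 48 h, CellTiter-Glo. Curves classed by r2, magnitude and activity.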
# Numbers without * were called inactive; ? = inconclusive; . = no result shown; [ ] = remark or other dose. The call rests on the fitted dose curve; in most records, active means well fitted curve in the direction sought with a large enough effect; inconclusive means small, poorly fitted or top-dose-only effect, or another doubt; inactive means no such curve, though single readings can be large; an effect the other way counts as inactive or inconclusive. Potency means the concentration at half of the fitted maximal effect.
SMILES,TDP1 cell CPT,HT1080NT lethal,DT40 TDP1 no CPT,HepG2 viability,TGFb inhibitor,HT1080 IDH1KD tx
Cc1cccc(NC(=O)c2sc3nc(-c4ccccc4)cn3c2C)c1C,0.52µM*,.,?,1%,-5%,.
COc1ccc2nc(N3CCCC(C(=O)NCCCN4CCN(C)CC4)C3)sc2c1 (configuration not stated),-2%,-8%,0%,-18%,-4%,-2%
COc1cc(NC(=O)CNc2cccc(S(=O)(=O)N3CCCC3)c2)cc(OC)c1,?,1%,?,-2%,-24%,-12%
O=C(NC1CCCCC1)N(Cc1nc2ccccc2c(=O)[nH]1)C1CCCC1,-24%,5%,?,0%,-15%,0%
O=C(Nc1cnn(Cc2ccc(Cl)cc2Cl)c1)c1cc(-c2cccs2)on1,-35%,-1%,?,-32%,?,-28%
CCN(C(=O)c1cccc(F)c1)c1ccccc1C,?,0%,?,-11%,-5%,4%
Cc1ccc2nc(C)cc(C(=O)OCC(=O)c3ccc(Cl)c([N+](=O)[O-])c3)c2c1,16µM*,-6%,?,-10%,7%,-4%
Cc1ccc(C)c(N2CCN(S(=O)(=O)CC34CCC(CC3=O)C4(C)C)CC2)c1 (configuration not stated),?,?,-24%,-10%,?,-29%
O=[N+]([O-])c1ccccc1Nc1cccnc1,-21%,-19%,?,-1%,5%,-3%
Cc1nc2cc(NC(=O)c3ccc(S(=O)(=O)N(C)c4ccccc4)cc3)ccc2o1,?,?,16µM*,0%,?,?
CCCCOc1ccc(CSC(=N)N)cc1Cl,15µM*,18µM*,18µM*,-176%,?,15µM*
Cc1ccc(CNC(=O)Cc2c(C)c3cc4c(C)coc4cc3oc2=O)cc1,-1%,.,-20%,2%,3%,.
CSc1cccc(NC(=O)/C=C/c2ccco2)c1,23µM*,-1%,?,-4%,-9%,1%
CCOC(=O)c1sc2nc(C)nc(NCc3ccccc3)c2c1C,10µM*,-7%,21µM*,-17%,0%,-8%
CC(C)c1ccc(NC(=O)CSC2=Nc3ccccc3C3=NC(CC(=O)NC4CCCCC4)C(=O)N23)cc1 (configuration not stated),21µM*,.,21µM*,13µM*,?,.
Cc1ccc(N2CCN(C(=O)CCc3nc4ccccc4[nH]3)CC2)c(C)c1,18µM*,-15%,?,-16%,?,-16%
Cc1ccc([C@H]2C[C@H](O)[C@@H](n3cc(C4CC4)nn3)CN2C(=O)c2cccs2)cc1,-21%,-9%,-16%,-22%,10%,-2%
CCCCC(=O)Nc1ccc2nc(SCC(=O)N3CCOCC3)sc2c1,?,.,?,-23%,?,.
COc1cccc(/C=C/C(=O)Nc2ccc(N3CCOCC3)cc2)c1OC,8%,-11%,?,9%,-2%,-9%
Cc1ccc(S(=O)(=O)NC(=O)C2(C)CCN2C(=O)COc2ccc(Cl)cc2)nc1 (configuration not stated),9%,3%,-2%,-1%,-6%,-2%
CC(C)Oc1ccc(C(=O)N2CCC(c3nc4ccccc4o3)CC2)cc1,?,.,18µM*,-3%,?,.
COc1ccc(CCNc2ncnc3c2nnn3C)cc1OC,?,.,?,-1%,-7%,.
O=C(C1CCC1)N1CCc2cc(S(=O)(=O)Nc3ccc4c(c3)OCO4)ccc21,11µM*,-16%,14µM*,-17%,-4%,16µM*
COc1ccc(CCNc2nc(=S)[nH]c3cc(OC)c(OC)cc23)cc1OC,-29%,-6%,?,-9%,-9%,1%
CN(Cc1ccco1)c1ncnc2ccc(-c3cccnc3)cc12,15µM*,.,18µM*,.,.,.
SMILES,TDP1 cell CPT,HT1080NT lethal,DT40 TDP1 no CPT,HepG2 viability,TGFb inhibitor,HT1080 IDH1KD tx
O=C(CSc1ccccc1C(=O)N1CCN(c2ccc([N+](=O)[O-])cc2)CC1)N1CCCC1,12µM*,?,15µM*,2%,-20%,-6%
O=C(Cn1cc(C(F)(F)F)ccc1=O)N/N=C/c1ccccc1O,16µM*,?,7.3µM*,-47%,-24%,15µM*
CCCC(C(=O)Nc1cccc(S(=O)(=O)N2CCCC2)c1)c1ccccc1 (configuration not stated),23µM*,?,21µM*,-3%,?,-29%
O=C1CC(Cc2ccccc2)C(=O)N1CCc1ccc2c(c1)OCO2 (configuration not stated),-1%,3%,-10%,0%,-3%,-1%
COc1cccc(CNC(=O)c2cc(COc3c(F)cccc3F)on2)c1,-9%,11%,-22%,-11%,-7%,19%
CCOC(=O)c1cnc2ccc(OCC)cc2c1N1CCN(c2ccccc2OC)CC1,?,?,12µM*,-12%,?,?
Cc1nc2ccccc2n1Cc1ccccc1,16µM*,-2%,?,-20%,-28%,?
COc1ccc(CNC(=O)CC2C[C@H](C(=O)N3CCOCC3)[C@@]3(CCC4CCCC4)c4[nH]c5ccccc5c4CCN3C2=O)cc1OC (some centres not stated),?,0%,23µM*,-14%,?,1%
Cc1cc2c(cc(C(=O)NCc3cccnc3)n2Cc2ccc(Cl)cc2)o1,-29%,3%,-4%,23%,-17%,-30%
COC1=C(C)C(O)=C(C(=O)/C=C/c2ccccc2)C(=O)C1(C)C,?,-9%,?,-19%,1%,-1%
CCOc1ccc(CC(=O)N2CCN=C2SCc2ccc([N+](=O)[O-])cc2)cc1,?,0%,29µM*,-11%,?,-16%
O=C(O)CCC(=O)N1CCc2c([nH]c3ccccc23)C1C(F)(F)F (configuration not stated),-11%,3%,13%,0%,0%,-14%
COc1ccccc1CNC(=O)CSC1=Nc2ccccc2N=C(c2ccc(F)cc2)C1,26µM*,.,?,-32%,0%,.
COc1ccccc1NC(=O)c1ccc(S(=O)(=O)N(C)c2ccccc2)cc1,3%,-6%,?,-17%,5%,0%
Cc1ccc(NC(=O)C2CCCN(c3ncnc4c3nc3n4CCCCC3)C2)c(Br)c1 (configuration not stated),5.8µM*,.,4.1µM*,0%,-4%,.
Nc1c(-c2ccc(F)c(F)c2)nc2ncccn12,12%,12%,-4%,.,.,17%
COC(=O)c1cccc(OCCCN2CCC(C(O)(c3ccccc3)c3ccccc3)CC2)c1,?,?,?,.,.,16µM*
